Compound activity from PubChem.
HTT aggregate: inhibitors of mutant huntingtin aggregate formation in PC12 cells; Potency, µM (top dose mostly 46.1 µM), for inactives: at the top dose activity change, negative = inhibition, usual class: inhibitors; PC12 HttQ103-GFP aggregates, Acumen cytometry, 40 h; AID 1688; 220,000 compounds, 1.1% hits; also: % is scaled to controls: 0 for no effect and ±100 for the full control effect; nearly all actives have a fitted effect of over 60% in size
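PC12/HTTQ103-GFP, ecdysone-inducible; teb 100 nM; cpd qHTS titration; GFP aggregates read on laser cytometer, Ex 488/Em 500-530 nm.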
Tau ThT inhib: blocks human tau fibril formation measured by thioflavin T; AID 1460; Potency, µM (highest dose often 57.4 µM), for the others: at the top dose activity, negative = inhibition, actives largely listed as inhibitors; recombinant tau K18 P301L, heparin-induced fibrillization, ThT fluorescence; P10636; 270,000 compounds, 2.1% hits; also: % is scaled to controls: 0 for no effect and ±100 for the full control effect; nearly all actives have a fitted effect of over 55% in size
Target sequence (P10636 561-689 P618L limits assumed): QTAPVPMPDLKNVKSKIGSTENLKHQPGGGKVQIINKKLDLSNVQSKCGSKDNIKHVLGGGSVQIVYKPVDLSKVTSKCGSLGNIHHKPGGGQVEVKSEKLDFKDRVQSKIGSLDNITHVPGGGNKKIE
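In this qHTS, human K18 P301L tau is incubated with compound and heparin for 6 hr at 37 C, and Thioflavin T fluorescence then reports fibril load.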
Tau fluor cs: counter-screen for tau fibril formation inhibitors | tau K18 P301L Alexa594 fluorescence, heparin fibrillization | Potency, µM (top dose mostly 57.7 µM), inactives show at the top dose activity change, negative = decrease | AID 1463 | 280,000 compounds, 0.93% hits; also: % is scaled to controls: 0 for no effect and ±100 for the full control effect; nearly all actives have a fitted effect of over 55% in size
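Human tau K18 P301L (15 uM unlabeled, 0.24 uM Alexa 594-labeled) in 100 mM sodium acetate pH 7 with 20 uM heparin, 6 hr at 37 C. ThT 30 uM added, 1 hr ambient; Alexa 594 FP and total fluorescence read at 555/632 nm.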
Tau FP inhib: inhibitors of human tau fibril formation | 280,000 compounds, 0.39% hits | K18 P301L tau heparin fibrillization, Alexa594 FP, 6 h | Potency, µM (doses to about 57.7 µM), for inactives: at the highest dose activity, negative = inhibition, usual class: inhibitors | AID 1468; also: % is scaled to controls: 0 for no effect and ±100 for the full control effect; nearly all actives have a fitted effect of over 55% in size
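Steps: dispense K18 P301L tau (15 uM plus 0.24 uM Alexa 594 tracer, final) in pH 7 sodium acetate; add compound; add heparin (20 uM final); incubate 6 hr, 37 C; add ThT (30 uM final); after 1 hr ambient, read FP.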
HTT cytoprotect: Huntington cell model cytoprotection by ATP luminescence | PC12 HTT-Q103 induced, cytoprotection, ATP luminescence, 40 h | Potency, µM (titrated, usually from 56.4 µM), without a hit: cytoprotection (ATP increase), actives largely listed as activators | 230,000 compounds, 0.14% hits | AID 1471; also: % of control where 0% means no effect; nearly all actives have a fitted effect of over 45% in size
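ATP quantification (ATPlite) reports survival of PC12 cells in which tebufenozide, 100 nM final, switches on Htt exon 1 with 103 glutamines linked to GFP; compounds are titrated.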
Numbers without * were called inactive; ? = inconclusive; . = no result given; [ ] = remark or other dose. Only some compounds are listed: those with a hit (about 3.7% of all), similar ones and a draw of the others. Calls follow the shape of the dose curve; as a rule, active = well fitted curve in the direction sought with a large enough effect; inconclusive = small, poorly fitted or top-dose-only effect, or another doubt; inactive = no such curve, though single readings can be large; an effect the other way counts as inactive or inconclusive. Potency is read from the fitted curve at half-maximal effect.

SMILES | HTT aggregate | Tau ThT inhib | Tau fluor cs | Tau FP inhib | HTT cytoprotect
Cc1ccc(CNC(=O)CCc2c(C)c3cc4c(C)coc4cc3oc2=O)cc1 | . | -13.3% | -11.9% | 9.1% | .
Cc1cccc2c1-c1sc(C(=O)N(C)c3cccc(C(F)(F)F)c3)cc1CO2 | . | ? | ? | 10.8% | .
COc1ccccc1NS(=O)(=O)c1cccc(-n2c(O)c(C=Nc3ccccc3C(=O)O)c3ccccc3c2=O)c1 | 25.8%[9.22 µM] | 15.8µM* | ? | -16.6% | 33.3%[10 µM]
COc1ccc(Nc2nc(-c3ccc(OC)cc3)c(CCC(=O)O)s2)cc1 | 15.4%[9.22 µM] | ? | -18.4% | -1.2% | -2.2%[10 µM]
CCCNC(=O)c1c(C)nn(-c2cccc(C)c2)c1-n1cccc1 | . | -2.3% | -3.6% | 0.0% | .
O=C(NC1CCCCC1)NC1CCCCC1 | . | -18.2% | -14.1% | -4.6% | -32.5%
Cc1cccc(/C=C2\CS/C(=C\c3cccc(C)c3)C2=O)c1 | ? | 3.55µM* | -18.8% | -2.9% | 9.4%
NCCSC[C@H](N)C(=O)O | . | . | . | . | 0.6%[10 µM]
CCOc1ccccc1-c1ccc(C(=O)O)o1 | . | ? | -15.1%[126 µM] | -3.3%[126 µM] | 3.3%[96.6 µM]
COCCn1c(=N)c(C(=O)NCCc2ccccc2)cc2c(=O)n3cccc(C)c3nc21 | . | . | . | . | -3.9%
COc1ccc(CNC(=S)Nc2ccc3nc(N4CCN(C)CC4)cc(C)c3c2)cc1 | 1.3% | ? | ? | ? | -6.4%[10 µM]
COc1cc([N+](=O)[O-])cc(/C=N/NC(=O)c2ccc(C)nc2)c1O | ? | 11.2µM* | -10.5% | 6.7% | 4.7%[10 µM]
CCOC(=O)c1c(C)[nH]c(C2=NNC(=NC3CC3)SC2)c1C | 19.4% | 15.8µM* | ? | ? | -16.3%[10 µM]
O=C(O)c1ccc(-c2nc(-c3ccccc3)c(-c3ccccc3)[nH]2)cc1 | 12.8% | -12.8% | -8.2% | 7.0% | 6.3%[10 µM]
Cc1c(/C=N/Nc2nc3ccccc3[nH]2)c2ccccc2n1C | -10.0%[9.22 µM] | . | 14.1µM*[quencher] | 17.6% | -12.0%[10 µM]
COC(=O)/C=C1\S/C(=N\N=C\CC(=O)OC)NC1=O | 24.9%[9.22 µM] | 7.08µM* | -8.3% | -4.0% | ?
Clc1cccc(-c2ccc(C=Nc3ccc(N4CCOCC4)cc3)o2)c1Cl | 1.7%[9.22 µM] | 12.6µM* | ? | -24.0% | 20.2%[10 µM]
O=C(O)c1ccc(N/N=C/c2ccc(-c3ccccc3)cc2)cc1 | 30.6% | 8.91µM* | 15.8µM*[quencher] | 11.0% | -64.2%
COc1cc(O)c(C(=O)/C=C/c2ccc(OC)c(O)c2)c(OC)c1 | . | 3.16µM* | ? | -1.9% | -96.6%
FC(F)Sc1ccc(NC(=S)NCC2CCCCC2)cc1 | ? | -7.0% | 14.1µM*[quencher] | ? | -97.4%
COc1cccc(CS(=O)(=O)c2nnnn2-c2ccc(F)cc2Br)c1 | . | -1.5% | 0.3% | 2.7% | -38.7%
Cc1cc(N)c2cc(NC(=O)/C=C/c3ccccc3Cl)ccc2n1 | 22.6%[9.22 µM] | ? | -14.2% | ? | 1.2%[10 µM]
O=C(O)CC(C(=O)O)N1C(=O)/C(=C/c2ccc(-c3nc4ccccc4s3)o2)SC1=S (stereo unspecified) | 9.0% | 7.94µM* | -25.6% | ? | 1.8%[10 µM]
CCOC(=O)/C(=N\Nc1ccc(OC)cc1)c1csc(Nc2ccccc2)n1 | -0.4% | ? | 7.08µM*[quencher] | ? | -19.7%
Cc1nnc(N/N=C/c2ccc(-c3ccc(Br)cc3)o2)n1N | -9.2% | 7.94µM* | ? | -15.0% | -58.3%
CCOC(=O)c1c(C)[nH]c(N=Nc2ccc(C)cc2C)c1C | ? | 6.31µM* | ? | 13.0% | .
CCCCC(=O)Nc1sc2c(c1C(=O)OCC)CCC(C=O)=C2Cl | ? | 25.1µM* | -22.3% | -8.7% | -100.7%
CCOC(=O)N1CCC(=NNc2ccc(S(N)(=O)=O)cc2[N+](=O)[O-])CC1 | ? | 5.01µM* | -7.8% | 1.9% | -11.1%[10 µM]
